# In the supplement of paper PMC8728848:
# This is one part of a sample in which the strongest signals are shown more often than they occur.
# Tests used:
# Assay in all cases: glycan array binding signal (z-score within array); higher = stronger binding
# Settings in all cases: glycan notation: IUPAC condensed, linker removed; mutation: H262T
# Gal3S(b1-3)GlcNAc = molecular target: Gal3S(b1-3)GlcNAc
# Outline: (§1)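 From the Consortium for Functional Glycomics database, 3228 arrays were curated, keeping only those whose protein sequence was available. Binding is given as a within-array Z-score averaged across arrays sharing a protein sequence and across linkers. Negative Z-scores can be read as non-binding.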
# GalNAc(b1-3)GlcNAc = molecular target: GalNAc(b1-3)GlcNAc
# Outline: as §1
# [1] = molecular target: GlcA3S(b1-3)Gal(b1-4)GlcNAc(b1-3)Gal(b1-4)Glc
# Outline: as §1
# [2] = molecular target: GlcNAc(a1-4)Gal(b1-4)GlcNAc
# Outline: as §1
# [3] = molecular target: GlcNAc(b1-2)[GlcNAc(b1-6)]Man(a1-6)[GlcNAc(b1-2)Man(a1-3)]Man(b1-4)GlcNAc(b1-4)[Fuc(a1-6)]GlcNAc
# Outline: as §1
# GlcNAc(b1-3)Gal = molecular target: GlcNAc(b1-3)Gal
# Outline: as §1
# [4] = molecular target: GlcNAc(b1-3)Gal(b1-3)GalNAc
# Outline: as §1
# [5] = molecular target: GlcNAc(b1-3)Gal(b1-4)GlcNAc(b1-3)Gal(b1-4)GlcNAc(b1-3)Gal(b1-4)GlcNAc(b1-2)[GlcNAc(b1-3)Gal(b1-4)GlcNAc(b1-3)Gal(b1-4)GlcNAc(b1-3)Gal(b1-4)GlcNAc(b1-6)]Man(a1-6)[GlcNAc(b1-3)Gal(b1-4)GlcNAc(b1-3)Gal(b1-4)GlcNAc(b1-3)Gal(b1-4)GlcNAc(b1-2)Man(a1-3)]Man(b1-4)GlcNAc(b1-4)[Fuc(a1-6)]GlcNAc
# Outline: as §1
# [6] = molecular target: GlcNAc(b1-4)GlcNAc(b1-4)GlcNAc(b1-4)GlcNAc(b1-4)GlcNAc(b1-4)GlcNAc
# Outline: as §1
# GlcNAc(b1-6)GalNAc = molecular target: GlcNAc(b1-6)GalNAc
# Outline: as §1
# Kdn(a2-3)Gal(b1-3)GalNAc = molecular target: Kdn(a2-3)Gal(b1-3)GalNAc
# Outline: as §1
# Kdn(a2-3)Gal(b1-4)GlcNAc = molecular target: Kdn(a2-3)Gal(b1-4)GlcNAc
# Outline: as §1
# [7] = molecular target: Man(a1-3)[Man(a1-6)]Man(a1-6)[Man(a1-2)Man(a1-3)]Man(b1-4)GlcNAc(b1-4)GlcNAc
# Outline: as §1
# Man(b1-4)GlcNAc = molecular target: Man(b1-4)GlcNAc
# Outline: as §1
# [8] = molecular target: Neu5Ac(a2-3)Gal(b1-3)GalNAc
# Outline: as §1
# [9] = molecular target: Neu5Ac(a2-3)Gal(b1-3)GalNAc6S
# Outline: as §1
# [10] = molecular target: Neu5Ac(a2-3)Gal(b1-3)GlcNAc
# Outline: as §1
# [11] = molecular target: Neu5Ac(a2-3)Gal(b1-4)GlcNAc(b1-2)Man(a1-3)[Neu5Ac(a2-3)Gal(b1-4)GlcNAc(b1-2)Man(a1-6)]Man(b1-4)GlcNAc(b1-4)GlcNAc
# Outline: as §1
# [12] = molecular target: Neu5Ac(a2-3)Gal(b1-4)GlcNAc(b1-6)GalNAc
# Outline: as §1
# [13] = molecular target: Neu5Ac(a2-3)Gal6S(b1-4)GlcNAc
# Outline: as §1
# [14] = molecular target: Neu5Ac(a2-3)Gal6S(b1-4)[Fuc(a1-3)]GlcNAc
# Outline: as §1
# [15] = molecular target: Neu5Ac(a2-3)GalNAc(b1-4)GlcNAc
# Outline: as §1
# [16] = molecular target: Neu5Ac(a2-6)Gal(b1-4)GlcNAc(b1-2)Man(a1-6)[Gal(b1-4)GlcNAc(b1-2)Man(a1-3)]Man(b1-4)GlcNAc(b1-4)GlcNAc
# Outline: as §1
# [17] = molecular target: Neu5Ac(a2-6)Gal(b1-4)GlcNAc(b1-3)Gal(b1-3)GlcNAc
# Outline: as §1
# [18] = molecular target: Neu5Ac(a2-6)Gal(b1-4)GlcNAc(b1-3)Gal(b1-4)GlcNAc(b1-3)[Neu5Ac(a2-6)Gal(b1-4)GlcNAc(b1-3)Gal(b1-4)GlcNAc(b1-6)]GalNAc
# Outline: as §1
# [19] = molecular target: Neu5Ac(a2-6)Gal(b1-4)GlcNAc(b1-3)Gal(b1-4)GlcNAc(b1-6)[Gal(b1-3)]GalNAc
# Outline: as §1
# [20] = molecular target: Neu5Ac(a2-6)GalNAc(b1-4)GlcNAc6S
# Outline: as §1
# [21] = molecular target: Neu5Ac(a2-6)GlcNAc(b1-4)GlcNAc(b1-4)GlcNAc
# Outline: as §1
# [22] = molecular target: Neu5Ac9Ac(a2-3)Gal(b1-3)GlcNAc
# Outline: as §1
# [23] = molecular target: Neu5Gc(a2-3)Gal(b1-4)GlcNAc
# Outline: as §1
binder,measurement,setting,value
MGL6A (Homo sapiens) (protein) MTRTYENFQYLENKVKVQGFKNGPLPLQSLLQRLCSGPCHLLLSLGLGLLLLVIICVVGFQNSKFQRDLVTLRTDFSNFTSNTVAEIQALTSQGSSLEETIASLKAEVEGFKQERQAVHSEMLLRVQQLVQDLKKLTCQVATLNNNGEEASTEGTCCPVNWVEHQDSCYWFSHSGMSWAEAEKYCQLKNAHLVVINSREEQNFVQKYLGSAYTWMGLSDPEGAWKWVDGTDYATGFQNWKPGQPDDWQGHGLGGGEDCAHFTPDGRWNDDVCQRPYHWVCEAGLGQTSQESH,glycan array binding signal (z-score),Gal3S(b1-3)GlcNAc,-0.208
same,glycan array binding signal (z-score),GalNAc(b1-3)GlcNAc,0.976
same,glycan array binding signal (z-score),[1],-0.178
same,glycan array binding signal (z-score),[2],-0.173
same,glycan array binding signal (z-score),[3],-0.173
same,glycan array binding signal (z-score),GlcNAc(b1-3)Gal,-0.178
same,glycan array binding signal (z-score),[4],-0.166
same,glycan array binding signal (z-score),[5],-0.162
same,glycan array binding signal (z-score),[6],-0.175
same,glycan array binding signal (z-score),GlcNAc(b1-6)GalNAc,5.17
same,glycan array binding signal (z-score),Kdn(a2-3)Gal(b1-3)GalNAc,-0.176
same,glycan array binding signal (z-score),Kdn(a2-3)Gal(b1-4)GlcNAc,-0.161
same,glycan array binding signal (z-score),[7],-0.153
same,glycan array binding signal (z-score),Man(b1-4)GlcNAc,-0.172
same,glycan array binding signal (z-score),[8],-0.16
same,glycan array binding signal (z-score),[9],-0.171
same,glycan array binding signal (z-score),[10],-0.176
same,glycan array binding signal (z-score),[11],-0.123
same,glycan array binding signal (z-score),[12],6.48
same,glycan array binding signal (z-score),[13],-0.173
same,glycan array binding signal (z-score),[14],-0.177
same,glycan array binding signal (z-score),[15],-0.169
same,glycan array binding signal (z-score),[16],-0.172
same,glycan array binding signal (z-score),[17],-0.175
same,glycan array binding signal (z-score),[18],-0.172
same,glycan array binding signal (z-score),[19],-0.166
same,glycan array binding signal (z-score),[20],-0.176
same,glycan array binding signal (z-score),[21],-0.175
same,glycan array binding signal (z-score),[22],-0.175
same,glycan array binding signal (z-score),[23],-0.175
